# Test results taken from PubChem BioAssay (Tox21).
# Unmarked numbers belong to inactive results. The source made the active and inactive calls. Calls come from the whole dose curve; as a rule, active = well fitted activation curve with a large enough effect in the repeat runs; inconclusive = weak or mixed curves; inactive = flat fitted curve, though single readings scatter.
# Target: KiSS-1 receptor (Homo sapiens) (UniProt Q969F8)
# Experiment: Human kisspeptin (KISS1R) small molecule agonists, calcium flux assay in KISS1R-HEK293 cells (AID 1920064)
# In short: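 HEK293 cells stably expressing human KISS1R were loaded with calcium dye for 1 h at 37 C, then given compound; fluorescence (Ex/Em 480/540) was read kinetically for 3 min. Fifteen concentrations, triplicate.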
# % is set by controls: 0 for no effect and ±100 for the full control effect.
# Sequence of KiSS-1 receptor (Homo sapiens) (Q969F8 whole entry, looked up): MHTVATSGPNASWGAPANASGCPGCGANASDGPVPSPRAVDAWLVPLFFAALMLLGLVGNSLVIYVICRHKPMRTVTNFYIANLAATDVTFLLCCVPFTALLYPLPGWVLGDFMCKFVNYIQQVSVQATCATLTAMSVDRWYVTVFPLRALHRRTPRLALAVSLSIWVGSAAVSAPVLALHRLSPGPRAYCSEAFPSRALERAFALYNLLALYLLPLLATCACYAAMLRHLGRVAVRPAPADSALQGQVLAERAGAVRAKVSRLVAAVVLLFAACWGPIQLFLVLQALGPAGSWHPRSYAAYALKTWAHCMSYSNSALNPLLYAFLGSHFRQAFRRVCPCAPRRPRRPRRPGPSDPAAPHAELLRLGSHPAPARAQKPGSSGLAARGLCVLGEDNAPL
Compound,outcome,activation
O=C(O)c1ccc(Cl)c(Cl)c1,inactive,–
COC(=O)CC#N,inactive,–
C[C@@H]1CC[C@@]2(OC1)O[C@H]1C[C@H]3[C@@H]4CC[C@H]5C[C@@H](O)CC[C@]5(C)[C@H]4CC(=O)[C@]3(C)[C@H]1[C@@H]2C,–,0.0336% [at 6.97 µM]
CC(C)(C)OC(=O)N1C[C@@H](F)C[C@H]1C(=O)O,inactive,–
Nc1[nH]c(=O)ncc1F,inactive,–
C/C=C/C=C/CCCCCCCO,inactive,–
CCOc1ccc([N+](=O)[O-])cc1,inactive,–
O=C1OC(=O)C2C3C=CC(C3)C12 (configuration not stated),inactive,–
CN1C(=O)N(c2ccccc2Br)Cc2cnc(Nc3ccc4c(c3)OCC(CO)O4)nc21 (configuration not stated),inactive,–
CN(C)CCn1nnnc1SCC1=C(C(=O)O)N2C(=O)[C@@H](NC(=O)Cc3csc(N)n3)[C@H]2SC1,inactive,–
O=Cc1ccccc1[N+](=O)[O-],inactive,–
Cc1cc(O)ccc1N,inactive,–
CCOc1nc(F)cc2nc(S(=O)(=O)Nc3c(Cl)cccc3C(=O)OC)nn12,inactive,–
Cc1cccc(C(C)(C)C)c1O,inactive,–
CCCCCCCCCCCC(=O)Cl,inactive,–
Cc1nc(C)nc(N2C[C@@H](C)N(c3ccnc([C@@H](C)O)n3)[C@@H](C)C2)n1,inactive,–
CCc1cc(Cc2cc(CC)cc(C(C)(C)C)c2O)c(O)c(C(C)(C)C)c1,inactive,–
CC(C(=O)O)c1ccc(C(=O)c2ccccc2)s1 (configuration not stated),inactive,–
COC(=O)C1=C(C)NC(C)=C(C(=O)OCCN2CCN(C(c3ccccc3)c3ccccc3)CC2)C1c1cccc([N+](=O)[O-])c1 (configuration not stated),inactive,–
CN1CCC(=C2c3ccccc3C=Cc3ccccc32)CC1,inactive,–
CNc1ccc(O)cc1,inactive,–
NNc1nc(-c2ccc([N+](=O)[O-])cc2)cs1,inactive,–
O=C(c1ccccc1)c1cccc(O)c1,inactive,–
COc1ccc(/C=C/S(=O)(=O)NC(=O)c2ccc(C)cc2Cl)cc1,inactive,–
O=[N+]([O-])c1ccc(F)c(Cl)c1,inactive,–
COc1ccccc1OC(=O)Oc1ccccc1OC,inactive,–
CCCCCCCCCCCCCCCCCl,–,2.27% [at 15.8 µM]
